This note sets out measurements from PubChem BioAssay (NCATS).

SMILES strings stand for the structures. Inconclusive results are not listed. Entries that show only a call come without a potency. The source made the active and inactive calls. Calls come from the whole dose curve; as a rule, active = well fitted activation curve with a large enough effect in the main read-out, with a control signal flat (not every such curve was filed as active); inconclusive = small, poorly fitted or top-dose-only effect, or effect the other way, or a change in a side signal; inactive = flat fitted curve, though single readings scatter.

3',5'-cyclic-AMP phosphodiesterase 4B (Homo sapiens), sequence (Q07343 whole entry, looked up): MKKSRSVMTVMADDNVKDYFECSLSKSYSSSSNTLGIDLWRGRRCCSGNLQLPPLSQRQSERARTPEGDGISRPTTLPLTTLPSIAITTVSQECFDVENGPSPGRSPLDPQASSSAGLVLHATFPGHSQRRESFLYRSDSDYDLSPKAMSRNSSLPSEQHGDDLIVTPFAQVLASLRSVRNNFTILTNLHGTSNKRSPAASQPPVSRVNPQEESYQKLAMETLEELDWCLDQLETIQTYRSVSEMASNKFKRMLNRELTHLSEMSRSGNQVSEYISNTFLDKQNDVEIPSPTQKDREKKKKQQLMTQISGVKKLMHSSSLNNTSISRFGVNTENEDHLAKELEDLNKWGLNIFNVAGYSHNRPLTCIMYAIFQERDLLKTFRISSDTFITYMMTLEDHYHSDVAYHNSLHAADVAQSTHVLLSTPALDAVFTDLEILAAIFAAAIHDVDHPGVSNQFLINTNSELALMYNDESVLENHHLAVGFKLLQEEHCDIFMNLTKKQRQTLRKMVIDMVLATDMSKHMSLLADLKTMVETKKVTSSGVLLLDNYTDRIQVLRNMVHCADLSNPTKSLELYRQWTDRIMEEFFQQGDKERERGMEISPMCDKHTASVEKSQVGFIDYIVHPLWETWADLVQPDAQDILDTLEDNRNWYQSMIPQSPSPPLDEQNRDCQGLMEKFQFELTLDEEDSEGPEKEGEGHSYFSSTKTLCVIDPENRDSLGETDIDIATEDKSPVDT

For the assay, the target named is 3',5'-cyclic-AMP phosphodiesterase 4B (Homo sapiens) (UniProt Q07343). The assay is described as follows: qHTS Assay for Inhibitors of PDE-IV (AID 607). The following applies: HEK293 ACTOne CNG channel cells, membrane potential fluorescence; series mostly up to 22.9 µM. An excerpt:
NIH Chemical Genomics Center [NCGC]
NIH Molecular Libraries Screening Centers Network [MLSCN]
The cyclic nucleotide phosphodiesterases (PDEs) are proteins that catalyze hydrolysis of 3', 5'-cyclic nucleotides, such as cyclic adenosine monophosphate (cAMP) and cyclic guanosine monophosphate (cGMP), to their corresponding 5'-nucleotide monophosphates. These enzymes play an important role in controlling cellular concentrations of cyclic nucleotides and have a central role in a variety of intracellular signaling events. cAMP PDEs are emerging as a promising class of drug targets in asthma and cardiovascular disease therapeutic areas.
There are no commercially available cell-based screening assays for PDE inhibitors: currently biochemical assays are done using pure substrates (cAMP or cGMP) and purified recombinant PDE enzymes. As with other biochemical screens on intracellular targets, false positives and false negatives may result from issues involving cell membrane permeability, cellular metabolism, and the like.
Here we report the development of a cell-based screening assay for cAMP phosphodiesterase (PDE) inhibitors. The assay is based on the BD ACTOne# technology (BD Biosciences) which utilizes a modified cyclic nucleotide-gated channel (CNG) to monitor intracellular cAMP changes in live cells. The CNG channel is localized on the plasma membrane, and opens when the intracellular cAMP level increases, resulting in ion flux and cell membrane depolarization. The influx of cations through the CNG channel can be quantified using membrane potential (MP) dyes. We modified the BD ACTOne technology to allow the detection of PDE inhibitors, and performed an inhibitor screen for PDE-IV, which is expressed endogenously in HEK293 cells. We optimized this assay in homogeneous 1536-well plate assay format for high throughput screening.
NCGC Assay Protocol Summary:
The medium contained 10% FBS (Invitrogen), 2 mM L-glutamine, and 250 ug/ml G418 (Cellgro) and 1 ug/ml puromycin (Clontech). ACTOneTM parental cells (BD Biosciences) were maintained in the same medium without puromycin.
The activity of the CNG channel was measured by BD ACTOneTM membrane potential dye kit (BD Biosciences). Forskolin, a positive control for cAMP activation and RO 20-1724, a PDE inhibitor, were both purchased from Sigma and solublized in DMSO.
Sequence,Parameter,Value,Description
1,Reagent,3 uL,1000 cells/well 1536 TC treated Black plate
3,Compound,0.5 uL,Kalypsys dispense RO 20-1724 100 uM final [A]
4,Reagent,3 uL,BD membrane potential dye
6,Compound,23 nL,Final concentration was 0.7nM to 22.9uM
8,Detector,EX 535 / EM 590 [B],Envision
Footnotes: [A] The stock 2 mM RO 20-1724 PDE inhibitor was made in 10 % DMSO. Parental cell line received 10 uM forskolin + 100 uM RO. [B] Envsion settings: Bottom Excitation 535/20 nm top emission 590/20, gain of 150 and 5 flashes per well.
Keywords: PDE, PDE-IV, cytotoxicity, flourescence, MLSMR, MLSCN, NIH Roadmap, qHTS, NCGC
(In general: In qHTS, concentration-response curves come from the screen itself.)
For the compound `O=C(c1csnn1)N1CCC2(CC1)CCN(c1ncccn1)CC2`, the Potency entry was “inactive”.

Regarding `COc1ccccc1-c1cncnc1NCCN1CCOCC1`, the Potency result is “inactive”. Under `CS(=O)(=O)N1CCC[C@@]2(CCN(C(=O)Nc3ccccc3)C2)C1` stands “inactive”; under `CC(C)NC(=O)N1CCC2(CC1)CCN(C(=O)c1cccc(F)c1)CC2`, “inactive”; under `COc1ccccc1CNc1ncncc1-c1cccnc1`, “inactive”. Under `CCNc1ncc2nc(-c3cc(F)cc(F)c3)c(=O)n(C[C@H]3CCCO3)c2n1` stands “inactive”; under `COc1ccc(-n2c(=O)cnc3cnc(N(C)C)nc32)cc1`, “inactive”. With `O=C(c1csnn1)N1CCC2(CC1)CN(Cc1cc(C(F)(F)F)cc(C(F)(F)F)c1)C2` the entry was “inactive”. Turning to `CN(C)c1ncc2nc(-c3ccc(F)cc3)c(=O)n(Cc3ccc(F)cc3)c2n1`, the Potency result is “inactive”. Take `O=C(c1csnn1)N1CCC[C@@]2(CCN(Cc3nccs3)C2)C1`: the Potency entry was “inactive”. Under `NCCC(=O)NCCc1cnc[nH]1` stands “inactive”. With `O=C(c1cnccn1)N1CCC[C@@]2(CCN(c3ccncc3)C2)C1` the entry was “inactive”; with `O=C(c1ccco1)N1CCC2(CC1)CN(Cc1cc(C(F)(F)F)cc(C(F)(F)F)c1)C2`, “inactive”; with `CS(=O)(=O)N1CCC2(CCCN(c3ccncc3)C2)CC1`, “inactive”. With `COc1cccc(-c2ccc3ncnc(NC4CCNCC4)c3c2)c1` the entry was “inactive”; with `Cc1noc(C)c1C(=O)N1CCC2(CCN(Cc3ccc(C#N)cc3)CC2)CC1`, “inactive”.

For `O=c1cnc2cnc(N3CCNCC3)nc2n1Cc1cccs1`, the Potency entry was “inactive”. Under `COc1ccc(-c2nc3cnc(N4CCOCC4)nc3n(C[C@H]3CCCO3)c2=O)cc1` stands “inactive”; under `FC(F)(F)c1ccccc1-c1cc(NCCN2CCOCC2)ncn1`, “inactive”; under `NCCCCNS(=O)(=O)c1cccc2c(Cl)cccc12`, “inactive”. Take `COCCNc1cc(-c2ccccc2C)ncn1`: the Potency result is “inactive”. With `O=C(c1ccncc1)N1CCC2(CC1)CN(c1cccc(-c3ccccc3)c1)C2` the entry was “inactive”. For the compound `Cc1ccccc1-c1cc(NCCN2CCOCC2)ncn1`, the Potency result was “inactive”. Take `COCCn1c(=O)c(C)nc2cnc(Oc3ccccc3)nc21`: the Potency result is “inactive”. Under `CC(=O)NCCNc1ncncc1-c1ccccc1C` stands “inactive”. Under `CN1CCN(c2ncnc3ccc(-c4ccc5c(c4)OCO5)cc23)CC1` stands “inactive”. Regarding `COCCn1c(=O)c(-c2cccc(C#N)c2)nc2cnc(OC)nc21`, the Potency entry was “inactive”. `Cc1noc(C)c1C(=O)N1CCC2(CCCN(C(=O)Nc3cccc(F)c3)C2)CC1`: the Potency result is “inactive”. Under `O=c1c(-c2cccs2)nc2cnc(N3CCOCC3)nc2n1Cc1ccc(F)cc1` stands “inactive”.

In the case of `COCCNc1ncnc2ccc(-c3cccc(NS(C)(=O)=O)c3)cc12`, the Potency entry is “inactive”. With `Cc1nc2cnc(Nc3ccccc3)nc2n(C)c1=O`, the Potency entry was “inactive”. Under `COC(=O)N1CCC2(CCN(Cc3nccs3)CC2)CC1` stands “inactive”; under `CC(C)NC(=O)N1CC[C@@]2(CCCN(C(=O)c3csnn3)C2)C1`, “inactive”.

Take `Cc1nc2cnc(N3CCN(C)CC3)nc2n(CCC#N)c1=O`: the Potency entry is “inactive”. In the case of `N#Cc1cccc(-c2nc3cnc(Oc4cccc(Cl)c4)nc3n(C3CC3)c2=O)c1`, the Potency entry was “inactive”. Regarding `COc1ccc(-n2c(=O)cnc3cnc(N4CCOCC4)nc32)cc1`, the Potency result was “inactive”.

Take `CS(=O)(=O)Nc1cccc(-c2cncnc2NCc2cccs2)c1`: the Potency entry was “inactive”. For the compound `COc1ccc(-n2c(=O)c(-c3cn(C)c4ccccc34)nc3cnc(N4CCOCC4)nc32)cc1`, the Potency result is “inactive”. In the case of `COc1ccccc1-c1nccc(NCc2cnc(C)cn2)n1`, the Potency entry is “inactive”. Regarding `Cn1c(=O)c(-c2ccc(Cl)cc2)nc2cnc(Oc3cccc(Cl)c3)nc21`, the Potency entry is “inactive”.
